The full ranking holds about 35,000 sequences; the median of “fluorescence intensity (a.u.)” is about 10,000, and the highest 2% start at about 52,000. Only a selection was taken, and the highest values are over-represented in it overall.
molecular target: T1, OsWOX13 (Oryza sativa, UniProt Q5QMM3 1-267); assay: protein-binding microarray (RPBM); PBS, 2% BSA, 51.3 ng/ul salmon testes DNA, 50 uM zinc acetate, 200 nM TF, 25 C, 1 h; high values mean tight binding; settings: protein: recombinant; tags: N-terminal polyhistidine and DsRed monomer fusion (pET32a); label: CyDye5-dUTP incorporated in the synthesized complementary strand; 3' TTTTT single-stranded linker to array surface; dsDNA, one strand shown
T1 sequence: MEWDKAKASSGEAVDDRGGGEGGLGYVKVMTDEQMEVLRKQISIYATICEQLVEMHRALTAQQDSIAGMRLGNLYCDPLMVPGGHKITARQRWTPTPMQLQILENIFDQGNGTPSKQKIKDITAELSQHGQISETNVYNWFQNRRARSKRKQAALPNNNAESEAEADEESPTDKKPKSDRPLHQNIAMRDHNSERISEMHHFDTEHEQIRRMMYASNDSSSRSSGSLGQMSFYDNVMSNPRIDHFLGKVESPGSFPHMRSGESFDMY
Method in brief: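 Transcription factors were each fused at the N-terminus to a polyhistidine tag plus DsRed and expressed in E. coli BL21-CodonPlus before Ni–NTA purification. Binding to a double-stranded custom Agilent array was carried out with 200 nM protein at 25 °C for 1 h in PBS, 2% BSA, salmon testes DNA and 50 µM zinc acetate. The binding signal is per-feature fluorescence intensity, in arbitrary units, on an Axon 4000B scanner.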

“CCATCGTAATTGATCGAAAACTGACAACATGTTAGGGTTGCGGAGTCACCTAGTGCAG” was tested. Which binding signal did it give?
The binding signal was 12700 fluorescence intensity (a.u.).

For “TTTATAATAGTTAATATTTAATTGATCATTTGCTAATGAGCGGAGTCACCTAGTGCAG”, which binding signal is on record?
Its binding signal is 24900 fluorescence intensity (a.u.).

With “ATTTAAATGAGATGATTGATGGGGCAATTAGTACTCTAGACGGAGTCACCTAGTGCAG” as the sequence, how does the binding signal read?
Its binding signal is 38600 fluorescence intensity (a.u.).

With “AATAACTAATTGCATAGATTGTGACTAATTTGCGATGCGACGGAGTCACCTAGTGCAG” as the sequence, how does the binding signal read?
Its binding signal is 55200 fluorescence intensity (a.u.).

For “CTGAAACTGATTGAACTTTTGTCCATTTTCAGATCGTGTACGGAGTCACCTAGTGCAG”, which binding signal is on record?
Its binding signal is 49400 fluorescence intensity (a.u.).

“GGTTCCACTATCAATCTTAGACAGTATAAACAGGTCAACACGGAGTCACCTAGTGCAG” was tested. Which binding signal did it give?
Its binding signal is 5380 fluorescence intensity (a.u.).

For “TCGTTGTAATAATTTGATTTCTTTTGCAGACGGTCTTTATCGGAGTCACCTAGTGCAG”, which binding signal is on record?
Its binding signal is 5300 fluorescence intensity (a.u.).

How did the binding signal turn out when “TGGAAATTGATGGAGGATGATCTGCAATTAGAAAGAAGAACGGAGTCACCTAGTGCAG” was run?
Its binding signal is 29700 fluorescence intensity (a.u.).

With “CCCTAATTATGGTACGTGTTGATCGTGCCACTTCTTCCTCCGGAGTCACCTAGTGCAG” as the sequence, how does the binding signal read?
The binding signal was 39500 fluorescence intensity (a.u.).

With “TTCTGATCACAGATCAATTACTCTTGATCGCCCATTTATTCGGAGTCACCTAGTGCAG” as the sequence, how does the binding signal read?
The binding signal was 9590 fluorescence intensity (a.u.).

“CTCATTAATCTTGCTCATTAATCTTGCAATTAATCCAGAACGGAGTCACCTAGTGCAG” was tested. Which binding signal did it give?
The binding signal was 4900 fluorescence intensity (a.u.).

With “TTATATAGTTACCAAAATTTGACAGCAAACTAAATGTAGCCGGAGTCACCTAGTGCAG” as the sequence, how does the binding signal read?
The binding signal was 3680 fluorescence intensity (a.u.).

“TGCTCAATCACACACACACACGCGTGTAATATTAAGATTTCGGAGTCACCTAGTGCAG” was tested. Which binding signal did it give?
The binding signal was 10500 fluorescence intensity (a.u.).

“GAGGCCAATCAGGTTGATGATGAAGAGGATGATTTCAGCGCGGAGTCACCTAGTGCAG” was tested. Which binding signal did it give?
Its binding signal is 18200 fluorescence intensity (a.u.).

For “ATAAATTACTTTTCGTTTGCAAATATGCTGTTTGAATAAGCGGAGTCACCTAGTGCAG”, which binding signal is on record?
The binding signal was 13300 fluorescence intensity (a.u.).

For “TTAAATCAATAATTAAATATATTTTCATAATAAATTTGTGCGGAGTCACCTAGTGCAG”, which binding signal is on record?
Its binding signal is 27500 fluorescence intensity (a.u.).

For “TTATGATTTAATTAGCGATTAATTATCCTAATTAGTGATTCGGAGTCACCTAGTGCAG”, which binding signal is on record?
The binding signal was 62200 fluorescence intensity (a.u.).

For “TAAACCAATTACAATGATTATTTTCAACCGACCACCGATTCGGAGTCACCTAGTGCAG”, which binding signal is on record?
Its binding signal is 23300 fluorescence intensity (a.u.).

Which binding signal does the source give for “CATCAACATATAATTGATTAAATATTAATTATAACAAACTCGGAGTCACCTAGTGCAG” here?
Its binding signal is 45700 fluorescence intensity (a.u.).

Which binding signal does the source give for “ATTGATGGGTACATTGAGATGGAGCTGTTTGGACAAGTTGCGGAGTCACCTAGTGCAG” here?
Its binding signal is 7520 fluorescence intensity (a.u.).

Which binding signal does the source give for “CTGCAACTAAATTTTAGGATTAATTTAAGGAACTTTCGGGCGGAGTCACCTAGTGCAG” here?
Its binding signal is 11300 fluorescence intensity (a.u.).

For “AGTGATGGCATTGACTGACTTGGGGAAGGAAACAATCGAGCGGAGTCACCTAGTGCAG”, which binding signal is on record?
The binding signal was 16000 fluorescence intensity (a.u.).

“AGTCAGCTGATTTAAATATAAACAGGGGTAAGAATTTAAGCGGAGTCACCTAGTGCAG” was tested. Which binding signal did it give?
The binding signal was 15000 fluorescence intensity (a.u.).

For “TATGATAAAATTGTTACATCATTTACCAGATGATTTAGAACGGAGTCACCTAGTGCAG”, which binding signal is on record?
The binding signal was 7880 fluorescence intensity (a.u.).

For “AAGGAAAATTAATAGCATACAGGCATGCATTTACGTACTTCGGAGTCACCTAGTGCAG”, which binding signal is on record?
The binding signal was 5500 fluorescence intensity (a.u.).

“GTAGACTGATCACAATCTTTATTAGAATCGTTTAAGACACCGGAGTCACCTAGTGCAG” was tested. Which binding signal did it give?
Its binding signal is 6090 fluorescence intensity (a.u.).

How did the binding signal turn out when “GTAAATTGTTTACTATCGAATGTACATGCTATATATATTGCGGAGTCACCTAGTGCAG” was run?
Its binding signal is 20400 fluorescence intensity (a.u.).

For “TAATTTAATTTAATTACCTCCCTAATCACTCTCGCTCGCTCGGAGTCACCTAGTGCAG”, which binding signal is on record?
The binding signal was 46200 fluorescence intensity (a.u.).

For “TAATTAATTGATTAATGACTAAACTTGGCCATCAACCGCTCGGAGTCACCTAGTGCAG”, which binding signal is on record?
Its binding signal is 64800 fluorescence intensity (a.u.).

With “CCGCACCTAAATTGATTGATTATTAATTTAACTGCCGCTCCGGAGTCACCTAGTGCAG” as the sequence, how does the binding signal read?
Its binding signal is 65500 fluorescence intensity (a.u.).

How did the binding signal turn out when “TTGTATAAATGAGCTATCAGATTGGCTATAGATAAATTGGCGGAGTCACCTAGTGCAG” was run?
The binding signal was 12000 fluorescence intensity (a.u.).

How did the binding signal turn out when “ATTGATTTTATTAAGTAACTGTGTGCTAATTAATTGTTCACGGAGTCACCTAGTGCAG” was run?
The binding signal was 28300 fluorescence intensity (a.u.).

For “CTAAATTATACGGAGATGATAATGTAGTTACAGTGCAGTTCGGAGTCACCTAGTGCAG”, which binding signal is on record?
Its binding signal is 21900 fluorescence intensity (a.u.).

For “GTGACTGACTGATGATAAATTTGATAATACGCGTCGTTAGCGGAGTCACCTAGTGCAG”, which binding signal is on record?
The binding signal was 63100 fluorescence intensity (a.u.).

How did the binding signal turn out when “GCTGACTGGATAAAATCTGATAAGCGTGAAGATGACCTTTCGGAGTCACCTAGTGCAG” was run?
The binding signal was 21400 fluorescence intensity (a.u.).

How did the binding signal turn out when “ATGGTTGATTGATTGCATATATTTGAACAAATGATCTTTGCGGAGTCACCTAGTGCAG” was run?
Its binding signal is 65500 fluorescence intensity (a.u.).

How did the binding signal turn out when “TTATACAAATTATACCTGTTAATTATTGTGATTGTTTGGTCGGAGTCACCTAGTGCAG” was run?
Its binding signal is 36800 fluorescence intensity (a.u.).

For “ACTATGCCAATTAAAATAAATCAATACAATAGGTATGATTCGGAGTCACCTAGTGCAG”, which binding signal is on record?
The binding signal was 9790 fluorescence intensity (a.u.).

“TTGGATTAGAATTTAATTTGAAGACGACATCCATTGGATACGGAGTCACCTAGTGCAG” was tested. Which binding signal did it give?
Its binding signal is 28700 fluorescence intensity (a.u.).

With “TTAGCTATCACAGACACAATCACACAACGATGGTAAAACACGGAGTCACCTAGTGCAG” as the sequence, how does the binding signal read?
The binding signal was 6740 fluorescence intensity (a.u.).

How did the binding signal turn out when “AGTTTCCTAATCTATTATATGATAGTACTCGGTCGGAGCTCGGAGTCACCTAGTGCAG” was run?
Its binding signal is 3210 fluorescence intensity (a.u.).

How did the binding signal turn out when “TTTTGAAATTTCAGATTATTTTGTGTGGTTTTGTAATTTGCGGAGTCACCTAGTGCAG” was run?
The binding signal was 4570 fluorescence intensity (a.u.).

Which binding signal does the source give for “ATGGGCCACGGGCCCACGGACCATACGCATAGGATTCAACCGGAGTCACCTAGTGCAG” here?
Its binding signal is 59500 fluorescence intensity (a.u.).

For “GTCCGTAATTGATCATATTTATCATTTAAATTACTCAGTGCGGAGTCACCTAGTGCAG”, which binding signal is on record?
Its binding signal is 61900 fluorescence intensity (a.u.).

With “ATTATTTGATTGTGGTTTAATTGTTGGTGCAACAGGGTTACGGAGTCACCTAGTGCAG” as the sequence, how does the binding signal read?
Its binding signal is 47900 fluorescence intensity (a.u.).

How did the binding signal turn out when “GGATTAATTAGGCTTAATAAATTCATCTCGCAGTTTTCTGCGGAGTCACCTAGTGCAG” was run?
The binding signal was 26200 fluorescence intensity (a.u.).

For “ATTGCTGATTGTCTGTTCTTTTACTTGACATAACCTGAATCGGAGTCACCTAGTGCAG”, which binding signal is on record?
Its binding signal is 30100 fluorescence intensity (a.u.).

“GCTGGTTTGATTAGATCTTCATCCCACGTGGCATTGACGTCGGAGTCACCTAGTGCAG” was tested. Which binding signal did it give?
The binding signal was 17200 fluorescence intensity (a.u.).

“ATTAAAATTATGAAATTTTAATGATTCATTAATCTCAAGACGGAGTCACCTAGTGCAG” was tested. Which binding signal did it give?
The binding signal was 14100 fluorescence intensity (a.u.).

Which binding signal does the source give for “GTGTAATTATACTATAATTGTACTGTAATTACATCTGTCACGGAGTCACCTAGTGCAG” here?
The binding signal was 56600 fluorescence intensity (a.u.).

Which binding signal does the source give for “TTATTCAGATAATTTGATGATGATGAAAGCAGAAGCTTTGCGGAGTCACCTAGTGCAG” here?
The binding signal was 8570 fluorescence intensity (a.u.).

Which binding signal does the source give for “ACTGATTGACGTTTCTCATAACTAAAATATAGGTATTGTGCGGAGTCACCTAGTGCAG” here?
The binding signal was 60900 fluorescence intensity (a.u.).

“GCCTAATTAATCCATGATTAGCCTATGTGATGCTATAGTACGGAGTCACCTAGTGCAG” was tested. Which binding signal did it give?
Its binding signal is 52700 fluorescence intensity (a.u.).

“CTAATTATAAACCTTAATCAGCTAAAATCCTAACCCATCACGGAGTCACCTAGTGCAG” was tested. Which binding signal did it give?
Its binding signal is 3290 fluorescence intensity (a.u.).

Source: publication PMC7819943, “Rice protein-binding microarrays: a tool to detect cis-acting elements near promoter regions in rice”
